The campaign covered roughly 310,000 compounds. About 14,000 (4.5%) showed an effect of 50% or more. The effect is printed as a negative number. Many of the other results were omitted from the sample, so strong results are more common in it than they were.
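Note: peak tail current of the secondary pulse compared with the same well before compound.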

In the experiment the target is human ether-à-go-go-related gene (hERG) potassium channel (human, UniProt Q12809). Kind of experiment: primary screen, population patch clamp on CHO cells stably expressing hERG; higher = less effect of the substance.
Sequence of human ether-à-go-go-related gene (hERG) potassium channel (Q12809 whole entry, looked up): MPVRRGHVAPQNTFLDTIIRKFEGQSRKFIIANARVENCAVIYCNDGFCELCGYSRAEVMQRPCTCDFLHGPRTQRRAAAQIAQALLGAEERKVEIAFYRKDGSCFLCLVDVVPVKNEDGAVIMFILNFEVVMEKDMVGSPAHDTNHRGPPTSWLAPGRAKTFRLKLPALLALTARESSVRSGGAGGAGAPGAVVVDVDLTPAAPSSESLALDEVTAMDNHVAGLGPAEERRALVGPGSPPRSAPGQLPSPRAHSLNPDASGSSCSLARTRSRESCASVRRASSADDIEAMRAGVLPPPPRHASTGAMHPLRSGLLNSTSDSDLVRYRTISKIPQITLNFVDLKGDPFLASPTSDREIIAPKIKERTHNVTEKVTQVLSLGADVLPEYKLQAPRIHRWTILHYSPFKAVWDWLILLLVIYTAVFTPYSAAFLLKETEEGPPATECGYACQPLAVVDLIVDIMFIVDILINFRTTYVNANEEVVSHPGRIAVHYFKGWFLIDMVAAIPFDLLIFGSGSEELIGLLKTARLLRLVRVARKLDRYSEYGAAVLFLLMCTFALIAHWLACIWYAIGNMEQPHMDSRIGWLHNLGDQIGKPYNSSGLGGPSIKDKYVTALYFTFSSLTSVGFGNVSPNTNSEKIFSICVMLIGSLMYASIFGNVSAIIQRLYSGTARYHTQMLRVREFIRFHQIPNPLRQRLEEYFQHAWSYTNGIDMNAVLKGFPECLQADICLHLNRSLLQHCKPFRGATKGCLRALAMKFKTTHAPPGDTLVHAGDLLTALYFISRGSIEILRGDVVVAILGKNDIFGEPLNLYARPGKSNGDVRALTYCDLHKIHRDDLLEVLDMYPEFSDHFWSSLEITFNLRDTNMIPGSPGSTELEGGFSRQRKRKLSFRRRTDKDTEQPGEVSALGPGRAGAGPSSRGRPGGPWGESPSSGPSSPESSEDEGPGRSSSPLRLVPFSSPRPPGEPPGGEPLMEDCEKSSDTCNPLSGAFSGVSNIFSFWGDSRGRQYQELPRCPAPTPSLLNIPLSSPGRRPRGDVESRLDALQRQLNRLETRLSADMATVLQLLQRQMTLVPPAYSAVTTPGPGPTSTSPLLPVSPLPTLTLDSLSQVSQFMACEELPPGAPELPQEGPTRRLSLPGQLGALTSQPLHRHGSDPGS
Turning to `Fc1cccc2sc(Nc3nnc(-c4ccccc4)o3)nc12`, the “hERG current change (%, negative = inhibition) at 10uM” value worked out at 20.5%.

As for `O=c1cc(CN2CCN(S(=O)(=O)/C=C/c3ccccc3)CC2)c2ccc(O)cc2o1`, the “hERG current change (%, negative = inhibition) at 10uM” value is given as -76.8%.

As for `Cn1c(=O)n(C)c2cc([N+](=O)[O-])c(N3CCN(S(=O)(=O)c4ccccc4)CC3)cc21`, the “hERG current change (%, negative = inhibition) at 10uM” value is given as -8.67%.

`Clc1ccc2c(N3CCOCC3)ccnc2c1`: the “hERG current change (%, negative = inhibition) at 10uM” value was -17.1%.

As to `Cc1cc2nc(C3CCN(Cc4nnnn4Cc4cccs4)CC3)[nH]c2cc1C`, the “hERG current change (%, negative = inhibition) at 10uM” value is listed as -83%.

In the case of `CCOc1cc(C(=O)N=c2sccn2C)cc(Br)c1OC`, the “hERG current change (%, negative = inhibition) at 10uM” value is reported as 8.84%.

`COc1cc(NC(=O)C(=O)NCCN(C)C)c(OC)cc1Cl`: the “hERG current change (%, negative = inhibition) at 10uM” value was 8.41%.

As for `O=C(NC1CCCN(C2Cc3ccccc3C2)C1)c1ccc(F)cc1Cl` (centres unmarked), the “hERG current change (%, negative = inhibition) at 10uM” value is recorded as -71.1%.

For the compound `Cc1cccn2c(=O)c3cc(C(=O)NC4CCCCC4C)n(C)c3nc12` (centres unmarked), the “hERG current change (%, negative = inhibition) at 10uM” value was determined as 13.7%.

Take `Cc1ccc(CNC(=O)CCC2CCCN(C(=O)CCC(F)(F)F)C2)o1` (centres unmarked): the “hERG current change (%, negative = inhibition) at 10uM” value is reported as 3.62%.

In the case of `COc1ccc(C2Nc3ccccc3C(=O)N2Cc2ccccc2)cc1CN1CCOCC1` (centres unmarked), the “hERG current change (%, negative = inhibition) at 10uM” value is given as -63.5%.

For the compound `COc1ccc(OC)c(-n2c(-c3cc(-c4ccco4)[nH]n3)n[nH]c2=S)c1`, the “hERG current change (%, negative = inhibition) at 10uM” value is listed as 1.18%.

For `Cc1cccc(-c2noc(CNC(=O)Nc3ccc(F)cc3)n2)c1`, the “hERG current change (%, negative = inhibition) at 10uM” value is 8.56%.

With `CN1CCN(CC(=O)Nc2ccc(S(=O)(=O)N(C)C)cc2)CC1.O=C(O)C(=O)O`, the “hERG current change (%, negative = inhibition) at 10uM” value is 6.74%.

As for `Cc1cc2c(NC(=O)Nc3ccc(F)cc3)cccc2nn1`, the “hERG current change (%, negative = inhibition) at 10uM” value is given as 8.16%.

Regarding `CN(CC(=O)Nc1ccc(C(N)=O)cc1)CC(=O)Nc1ccccc1Cl`, the “hERG current change (%, negative = inhibition) at 10uM” value is -5.04%.

Take `CN(C)c1cccc(C(=O)Nc2nnc(Cc3ccccc3)s2)c1`: the “hERG current change (%, negative = inhibition) at 10uM” value is 0.344%.

As for `CCN1CCCC1CNC(=O)C1CCN(Cc2nc(-c3cccc(Br)c3)oc2C)CC1` (centres unmarked), the “hERG current change (%, negative = inhibition) at 10uM” value is -9.4%.

Take `C[N+](C)(CC#Cc1ccccc1)CC(=O)c1ccccc1.[Br-]`: the “hERG current change (%, negative = inhibition) at 10uM” value is reported as -13.5%.

Consider `COC(=O)CCCn1nc(NC(=O)COc2ccc(F)cc2)cc1C`, for which the “hERG current change (%, negative = inhibition) at 10uM” value was -5.47%.

In the case of `CN(C)S(=O)(=O)c1ccc(NC(=O)N2CCN(c3cccc(C(F)(F)F)c3)CC2)cc1`, the “hERG current change (%, negative = inhibition) at 10uM” value is reported as 7.83%.

In the case of `CC(C(=O)Nc1ccc(C#N)cc1)N(C)Cc1cccs1` (centres unmarked), the “hERG current change (%, negative = inhibition) at 10uM” value is -56.7%.

For `COC(=O)[C@H](Cc1ccccc1)NC(=O)N1CCCCC1`, the “hERG current change (%, negative = inhibition) at 10uM” value is 9.93%.

Regarding `O=C(NC1Cc2ccccc2C1)c1cc(COc2ccc(F)cc2Cl)on1`, the “hERG current change (%, negative = inhibition) at 10uM” value is reported as 13.3%.

On to `Cc1cccc(C(=O)N2CCCCCC2)c1`, for which the “hERG current change (%, negative = inhibition) at 10uM” value worked out at 2.61%.

With `CC(=O)N1CCc2cc(S(=O)(=O)CCC(=O)NCc3ccco3)ccc21`, the “hERG current change (%, negative = inhibition) at 10uM” value was 12.5%.

Source of the values: paper PMC4336329 (PLoS ONE, 2015).
